Only some compounds are listed: those with a hit (about 3.5% of all), similar ones and a draw of the others.
MITF primary: inhibitors of human MITF; AlphaScreen MITF homodimerization, bead proximity signal; inhibition, % at 2.6 µM; 650,000 tested, 0.91% active; in the data active means inhibition above about 50%;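 further: 0% = vehicle wells with protein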
Target sequence (O75030 whole entry, looked up): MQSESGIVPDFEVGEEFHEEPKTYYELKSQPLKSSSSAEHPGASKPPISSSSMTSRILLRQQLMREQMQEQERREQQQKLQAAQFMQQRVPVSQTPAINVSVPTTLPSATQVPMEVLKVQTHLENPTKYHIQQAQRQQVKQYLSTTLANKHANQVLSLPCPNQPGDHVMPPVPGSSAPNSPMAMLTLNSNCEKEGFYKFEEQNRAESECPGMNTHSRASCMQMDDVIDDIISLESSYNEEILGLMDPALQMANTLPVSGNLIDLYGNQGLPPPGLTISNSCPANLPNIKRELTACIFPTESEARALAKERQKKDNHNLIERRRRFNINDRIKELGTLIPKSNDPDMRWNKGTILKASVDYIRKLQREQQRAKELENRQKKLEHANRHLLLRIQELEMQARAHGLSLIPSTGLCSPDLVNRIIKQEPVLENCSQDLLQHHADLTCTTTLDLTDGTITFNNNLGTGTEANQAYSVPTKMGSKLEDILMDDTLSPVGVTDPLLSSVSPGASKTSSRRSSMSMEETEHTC
TEAD-YAP inh: TEAD-YAP interaction inhibition; inhibition, % at 9.12 µM; AID 1259422; 640,000 tested, 1.4% active; HEK-TIYL cells, TEAD-Gal4/YAP UAS-luciferase luminescence; in the data active means inhibition above about 32%;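 further: 0% = median of test compound wells and 100% = reference inhibitor wells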
GPR151 activ: activators of human GPR151; 650,000 tested, 1% active; activation, % at 11.2 µM; AID 1508602; PathHunter beta-arrestin GPR151 cells, luminescence; Q8TDV0; in the data active means activation above about 4.9%;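 further: 0% = median of compound wells and 100% = cells with positive control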
FBW7 activator: human FBW7 E3 ligase activation, primary screen; AlphaScreen FBW7–phospho-cyclin E peptide binding, activator screen; normalized activity (activation), % at 26.1 µM; 650,000 tested, 0.13% active; in the data active means normalized activity above about 1.9%;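 further: purified mutant Fbw7 with reduced substrate affinity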
GPR151 conf act: confirmation of human GPR151 activators | shares compounds with GPR151 activ | GPR151 PathHunter beta-arrestin cells, luminescence, 90 min; % of EA-reagent control over plate median | activation, % at 11.2 µM | 6,700 tested, under 10 active | AID 1508609;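 active means mean percent activation across replicates above the confirmation screen cutoff of 4.91%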
GPR119 counter: counter-screen for GPR151 activators: effect on human GPR119. shares compounds with GPR151 activ. 6,700 tested, 0.3% active. GPR119 PathHunter beta-arrestin cells, luminescence, 90 min; 0 = compound-well median, 100 = enzyme-acceptor control. activation, % at 11.2 µM. AID 1508611;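 active means mean percent activation in the counterscreen above 29.09%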;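 further: counterscreen on off-target GPR119 to flag nonselective hits from the GPR151 activator screen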
Starred values were filed as active, the others as inactive; . = no result shown; ! = a repeat was not active.

SMILES | MITF primary | TEAD-YAP inh | GPR151 activ | FBW7 activator | GPR151 conf act | GPR119 counter
COc1ccc2c(c1OC)C(=O)NC(C)=C(C(=O)OC(C)(C)C)C2O (centres undefined) | -6 | 8 | 12* | 0 | 0 | -3
O=C(NCc1cccc(C(F)(F)F)c1)c1cnc(N2CCc3ccccc3C2)s1 | 6 | -3 | 3 | 0 | . | .
CCOc1ccc(C)cc1S(=O)(=O)NCC(c1cccn1C)N1CCCC1 (centres undefined) | 9 | 1 | 5.2* | 0 | 0 | -1
COC(=O)c1c(N)sc(C)c1-c1cccc(Cl)c1 | -5 | 1 | 6.0* | 0 | 1 | 18
CCOC(=O)C1=C(C)NC(=O)NC1c1cc(Br)c(OCc2ccccc2)c(OC)c1 (centres undefined) | 22 | -4 | 1 | 0 | . | .
COC(=O)c1c(NC(=O)c2c(F)cccc2F)sc2c1CCN(C)C2 | -1 | 3 | 0 | 0 | . | .
O=C(NCc1cccc(Cl)c1)NCc1noc2ccccc12 | -12 | -21 | 6.5* | 0 | 0 | 2
Cc1cccc(NC(=O)C2CCCN(S(=O)(=O)c3ccc4[nH]c(=O)ccc4c3)C2)n1 (centres undefined) | 6 | 3 | 5.3* | 0 | 0 | -13
CN1CCC(=NNC(=O)c2ccc(CN3c4cccc5cccc(c45)S3(=O)=O)cc2)CC1 | 2 | 1 | 6.0* | 0 | -1 | 1
COc1ccc(C2C(C#N)=C(N)Oc3n[nH]c(C)c32)c(OC)c1OC (centres undefined) | -6 | -4 | 0 | 0 | . | .
Cc1c(Cl)cccc1NC(=O)c1cc(-c2ccc(Br)cc2)nc2ccccc12 | 1 | -5 | -1 | 0 | . | .
O=C(c1ccccc1F)N1CCN(c2ccc([N+](=O)[O-])cc2Cl)CC1 | 4 | 0 | 0 | 0 | . | .
CN1C(=O)S/C(=C\c2ccc(-c3ccc(C(=O)O)c(Cl)c3)o2)C1=O | 21 | -8 | 0 | 0 | . | .
CCN(CC)c1nc(C)nc2sc(C(=O)Nc3ccc(Oc4ccccc4)cc3)c(C)c12 | -12 | -11 | 0 | 0 | . | .
COc1cc(NS(=O)(=O)c2ccc(NC(=O)c3ccc(C(C)=O)cc3)cc2)ncn1 | 13 | -7 | 5.7* | 0 | 0 | -13
COCc1cc(CN2CCN3C(=O)[C@H](Cc4ccccc4)NC(=O)[C@H]3C2)ccc1OC | 4 | 7 | 5.7* | 0 | 0 | 5
Cc1cccc(-n2cc(-c3ccccc3)c3c(NC(C)C)ncnc32)c1 | 7 | -21 | 5.0* | 0 | -1 | -1
CCCC1(C2CCN(Cc3ccc(O)cc3)CC2)NC(=O)N(CC2CCCO2)C1=O (centres undefined) | 4 | 3 | 6.0* | 0 | 0 | 2
CCCOc1ccc(/C(O)=C2/C(=O)C(=O)N(CCN(C)C)C2c2ccc(F)cc2)c(C)c1 (centres undefined) | 11 | 9 | -1 | 1 | . | .
O=C(N/N=C/c1ccncc1)C1CC1(c1ccccc1)c1ccccc1 (centres undefined) | -25 | -18 | 5.9* | 0 | 0 | 8
O=C(c1nc2sccn2c1CNCC(c1cccnc1)N1CCOCC1)N1CCCC1 (centres undefined) | 6 | 13 | 9.8* | 0 | 0 | -1
N#CC1=C(N)OC(c2ccccc2)=C(n2cnc([N+](=O)[O-])n2)C1c1ccccc1 (centres undefined) | -7 | 3 | 2 | 0 | . | .
Cc1ccc(OCCN(C)Cc2ccc(OCC(O)CN(C)C)cc2)cc1 (centres undefined) | 9 | 13 | 9.9* | 0 | 0 | 7
COc1ccc(CCNc2ncnc3nc(NCCN4CCOCC4)[nH]c23)cc1 | 7 | 11 | 5.6* | 0 | 1 | -1
CSc1ccccc1NC(=O)N1CCCC(N(C)CCc2ccccn2)C1 (centres undefined) | -3 | -4 | 5.2* | 0 | -1 | -14
SMILES | MITF primary | TEAD-YAP inh | GPR151 activ | FBW7 activator | GPR151 conf act | GPR119 counter
C=CCN1C(=O)c2oc3ccccc3c(=O)c2C1c1cccc([N+](=O)[O-])c1 (centres undefined) | -19 | -8 | 5.8* | 0 | 0 | -3
CCOc1cc(OCC)c(C=O)cc1Br | 5 | 0 | 6.3* | 0 | -2 | -10
COC(=O)C1=C(C)NC(=O)NC1c1cc(OC)c(O)c([N+](=O)[O-])c1 (centres undefined) | 5 | -17 | 1 | 0 | . | .
O=C(c1nc2sccn2c1CNCC(c1ccccn1)N1CCOCC1)N1CCCC1 (centres undefined) | 11 | 9 | 1 | 0 | . | .
CCN(CC)CCN(CC)C(=O)c1cnn(-c2nccc(-c3cccs3)n2)c1C | -7 | -15 | 0 | 0 | . | .
O=C(c1ccccc1[N+](=O)[O-])N(Cc1cccnc1)c1nc2ccc(F)cc2s1 | -7 | -4 | -1 | 0 | . | .
O=C1N[C@@H](Cc2c[nH]c3ccccc23)C(=O)N2CCN(C(=O)c3ccc4ccccc4c3)C[C@H]12 | 4 | 5 | 2 | 0 | . | .
CC1(CC(=O)N/N=C/c2cn(Cc3ccc(Cl)cc3)c3ccccc23)OCCO1 | 10 | 17 | -1 | 0 | . | .
N#CCSc1nnc2sc3ccccc3n12 | -5 | -9 | 5.2* | 0 | 0 | -2
CC#CCN1C(=O)NC(CCc2ccccc2)(C2CCN(C(=O)C#CC)CC2)C1=O (centres undefined) | 9 | 3 | 7.0* | 0 | 0 | 4
O=C(NCCN1CCOCC1)c1cccc(-c2ccc(C(=O)NC3CC3)cc2)c1 | 8 | 1 | 0 | 0 | . | .
COc1ccc(/C=N/Nc2ccc([N+](=O)[O-])cc2[N+](=O)[O-])c(O)c1 | 1 | 13 | -1 | 1 | . | .
c1cncc(-c2nc(-c3ccncc3)cc(N3CCCCC3)n2)c1 | 13 | 16 | 5.2* | 0 | -1 | -8
Cc1[nH]n(-c2ccccc2)c(=O)c1C1=c2cc(Cl)ccc2=NC1=O | 26 | 5 | -2 | 0 | . | .
COc1cccc(C(=O)NCCCc2ccccc2)c1OC | 20 | -28 | 0 | 0 | . | .
CCCCCNC(=O)c1c(O)c2c([nH]c1=O)CCCC2 | 9 | -14 | 18* | 1 | 1 | 3
Cc1cccc(C2c3[nH]c4ccccc4c3CCN2C(=O)CCc2cnccn2)c1 (centres undefined) | -10 | -28 | -1 | 0 | . | .
COc1cccc(CNC(=O)CSc2nc3c(oc4ccccc43)c(=O)n2CCCOC(C)C)c1 | 2 | 1 | 6.5* | 0 | -1 | -13
CCN(CC)c1ccc(C(=O)Nc2nc3c(s2)C(=O)CC(C)(C)C3)cc1 | 1 | 1 | 5.2* | 0 | 0 | 3
CCOC(=O)c1c(C)[nH]c(NC(=O)Nc2ccc(OCC)cc2)c1C | -6 | 3 | 6.0* | 0 | 1 | 4
COC(=O)C(NC(=O)c1ccccc1)c1ccccc1 (centres undefined) | 4 | 6 | -1 | 0 | . | .
CCOC(=O)C1=CN(C(C)C)C=C(C(=O)OCC)C1c1ccc(OC)cc1OC | -14 | -1 | 5.4* | 0 | -1 | 2
Cc1cc(Nc2ccc(N3CCOCC3)cc2)nc(NCc2cccnc2)n1 | 2 | 22 | 5.4* | 0 | 1 | -2
